Laboratory results as given in PubChem BioAssay (NCI).
This is part of a sample that, as a whole, favours compounds with a hit. Of some 83,000 tested, about 20% had one in any assay.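 48-hour exposure, single concentration, 96-well plates; percent growth endpoint where 0 means no net growth. Active: below 10.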 The source made the active and inactive calls.

The compounds below were run on 786-0 renal (assay: NCI-60 one-dose screen, 48 h (100 = growth as untreated, 0 = no growth, -100 = all killed)). Conditions: 10 µM unless noted.

| Structure (SMILES) | growth |
| --- | --- |
| COc1cc(/C=C/C(=O)c2ccc(N3CCN(C)CC3)cc2)ccc1F | 88.4% (inactive) |
| O=C(Nc1cccc(-c2nc(-c3ccc(NC(=O)c4cccnc4)cc3Cl)no2)c1)Nc1ccc(NC(=O)C2CC2)c(C(F)(F)F)c1 | -47.5% (active) |
| CCNC(=O)Oc1ccc(/C(=C(/C)c2ccc(Cl)cc2)c2ccc(OCCN3CCCC3)cc2)cc1 | 71.4% (inactive) |
| CS(=O)c1nccc(-c2c(-c3ccc(F)c(OCc4ccc(F)cc4)c3)nc3sccn23)n1 (stereo not drawn) | 100% (inactive) |
| CN1CCN(c2ccc(NC(=O)Nc3ccc4c(ccn4-c4cccc(C(N)=O)n4)c3)cc2C(F)(F)F)CC1 | 6.16% (active) |
| O=c1oc2ccc(-c3ccc(F)cc3F)cc2c(=O)n1-c1ccc(F)c(F)c1 | 10.2% (inactive) |
| N#Cc1c(NC(=O)c2ccc(F)c(Cl)c2)sc2c1CCC(=O)C2 | 21.3% (inactive) |
| CC(C)SC1=NC(=C(C(=N1)NC2=ClC=CC=C2)C#N)C3=CC=CC=C3 | 34.7% (inactive) |
| CCOC(=O)c1c(NCC(=O)Nc2cccc(Cl)c2)sc2c1CCCC2 | 106% (inactive) |
| COc1ccc([C@H]2[C@H](O)C(=O)N2c2cc(OC)c(OC)c(OC)c2)cc1 | 19.5% (inactive) |
| O=c1[nH]c2cc(Cl)ccc2n1C1CCN(c2ccc3nnc(Cl)n3n2)CC1 | 97.3% (inactive) |
| O=C1[C@@H]2Cc3c([nH]c4ccccc34)[C@H](c3c(Cl)cccc3Cl)N2C(=O)CN1C1CCN(Cc2ccccc2)CC1 | -26.6% (active) |
| CS(=O)(=O)c1ccc2c(c1)c1c(n2Cc2ccc(Cl)cc2)CCCC1 | 83.5% (inactive) |
| O=C(CCCCCCN1CC(=O)N2[C@@H](c3ccc(Cl)c(F)c3)c3[nH]c4ccccc4c3C[C@H]2C1=O)NO | 93.9% (inactive) |
| O=C(c1ccc(O)cc1)[C@@H]1[C@@H]2CCCN2[C@@]2(C(=O)N(C(=O)c3ccc(F)cc3)c3ccccc32)[C@H]1c1ccc(F)cc1 | 100% (inactive) |
| COc1cc(-c2nc(SCc3ccc(C)cc3)[nH]c(=O)c2C#N)ccc1OCc1ccccc1 | 103% (inactive) |
| CN(C)C(=O)c1ccccc1-n1cnc2ccccc2c1=O | 101% (inactive) |
| CCN1C(=O)N(CC)C2SC(N/N=C/c3ccccc3)=NC21 (stereo not drawn) | 32.7% (inactive) |
| CCOC(=O)Nc1ccc(-c2nc(-c3cccc(O)c3)c(-c3ccnc(Br)c3)[nH]2)cc1 | 20.5% (inactive) |

| Structure (SMILES) | growth |
| --- | --- |
| O=C1c2c(c3c4cc(Br)ccc4[nH]c3c3ccc4ccccc4c23)C(=O)N1CCN1CCCCC1 | -84.2% (active) |
| CN(C)CCn1c2ccc(N)cc2c2nc3ccccc3nc21 | 35.6% (inactive) |
| COc1ccc(-c2cc(-c3cccc4ccccc34)n3c(n2)nc2ccccc23)cc1 | 36.5% (inactive) |
| Nc1c(C(=O)c2ccccc2)sc2nc(-c3cnccn3)cc(-c3cccs3)c12 | 106% (inactive) |
| CCOC(=O)c1c(Nc2ccccc2)nn2c(-c3ccc(OC)c(OC)c3)ccnc12 | 37.6% (inactive) |
| O=C(COc1ccc(C2SCC(=O)N2c2ccccc2)cc1)c1ccccc1 (stereo not drawn) | 102% (inactive) |
| CCn1c2ccc(/C=N/OCCCN(C)C)cc2c2cc(/C=N/OCCCN(C)C)ccc21 | -42.5% (active) |
| N/C(=N\OC(=O)CSc1nc2ccccc2s1)c1ccc2ccccc2c1 | 103% (inactive) |
| COc1ccc(-c2nc3cc(Cl)c(Cl)cc3n2CC(=O)N=Nc2c(O)[nH]c3ccc(Br)cc23)cc1 | -17.3% (active) |
| Oc1ccc(-c2nnc(SCc3ccc(O)c4ncccc34)o2)cc1 | 20.5% (inactive) |
| CC1=CC(=O)CC(C)(C)[C@@]1(O)/C=C/C(C)=C\C(=O)O | -43.2% (active) |
| O=C(N/N=C\c1ccc(Cl)cc1)c1ccc2nc(-c3ccc(Br)cc3)[nH]c2c1 | -73.7% (active) |
| CS(=O)(=O)c1nccc(-c2c(-c3ccc(F)c(OCc4ccccc4)c3)nc3sccn23)n1 | 80.5% (inactive) |
| C=CCn1c(SCC(=O)Nc2ccc(OC)cc2)nnc1-c1ccc(Cl)cc1 | 104% (inactive) |
| CN1C(=O)N(C)C2Nn3c(s/c(=C\c4ccccn4)c3=O)=NC21 (stereo not drawn) | 104% (inactive) |
| Oc1ccc(-c2nnc(SCc3ccc(O)c4ncccc34)n2-c2ccccc2)cc1 | 19.1% (inactive) |
| Fc1ccccc1/C=C(/C1=NCCN1)n1cnc2ccccc21 | 99% (inactive) |
| COc1cnc2c(c1)C(=O)c1c-2n(CCCn2ccnc2)c(=O)c2cc(OC)c(OC)cc12 | -14.9% (active) |
| CC[C@@](C)(NC(=O)C(C)(C)NC(=O)[C@@H](NC(=O)[C@@H]1CCCN1C(=O)C(C)(C)NC(=O)[C@H](CC(C)C)NC(=O)CNC(=O)C(C)(C)NC(=O)[C@@H](NC(=O)C(C)(C)NC(=O)[C@H](CCC(N)=O)NC(=O)[C@H](C)NC(=O)C(C)(C)NC(=O)[C@H](C)NC(=O)C(C)(C)NC(=O)[C@H](C)NC(=O)C(C)(C)NC(C)=O)C(C)C)C(C)C)C(=O)N[C@@H](CCC(N)=O)C(=O)N[C@@H](CCC(N)=O)C(=O)N[C@H](CO)CC1CCCCC1 | -14.2% [5 µM] (active) |
